Bioassay records deposited in PubChem by National Center for Advancing Translational Sciences (NCATS).
CBFb RUNX1 block – inhibitors of human CBF-beta and RUNX1 interaction; 230,000 tested, under 10 active; Potency, µM (top dose mostly 59.8 µM), inactives show at the highest dose activity, negative = inhibition, hits mostly inhibitors; AID 1477; AlphaScreen CBFb-His/RUNX1-biotin binding, biochemical; further: % of control where 0% means no effect
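Proteins preincubated together for 20 min at RT before compound addition; 15 min later, nickel and streptavidin beads were added and left 90 min prior to AlphaScreen measurement.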
MBNL1 CUG block – MBNL1-poly(CUG) RNA binding inhibition. TR-FRET MBNL1-His/biotin-(CUG)12 binding, 665/545 ratio. actives 0.036% (n = 280,000). Potency, µM (titrated, usually from 57.5 µM), for inactives: top-dose activity change, negative = inhibition, most hits filed as inhibitors. Q9NR56. AID 2675; active means well fitted inhibition curve with a large enough effect in the signal ratio, with a control signal flat, not every such curve was filed as active; inconclusive means small, poorly fitted or top-dose-only effect, or effect the other way, or a change in a side signal; inactive means no such curve, though single readings can be large or run the other way; the % refers to the signal ratio; further: potency means the concentration at half of the fitted maximal effect; on the % scale 0 is the no-effect control and ±100 the full control effect
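TR-FRET between His-tagged MBNL1 and biotin-(CUG)12 RNA, detected with Tb anti-His antibody (0.055 ng/ul) and streptavidin-XL665 (5 nM), 60 min at room temperature. Compounds titrated 92 nM to 58 uM; 665/545 nm ratio normalized to buffer and complex controls.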
KCNH2 3.1 inh – blocks the human KCNH2 3.1 channel isoform | U2OS KCNH2 3.1, thallium flux FluxOr; active compounds read low | activity change, % (tested at about 1.8 µM) | actives 0.95% (n = 340,000);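 active means maximum activity change below -70%; inconclusive means maximum activity change from -70% to -50%; inactive means maximum activity change above -50%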;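 further: thallium influx rate constant from kinetic fluorescence after stimulation buffer; on the % scale 0 is the no-effect control and ±100 the full control effect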
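Thallium flux via FluxOr fluorescence (Red40 quencher, 45 min loading) in U2OS cells virally expressing the KCNH2 3.1 isoform (1.77 x 10^8 /mL virus, overnight at 37 C). Rate constants from 2-min kinetic reads post-stimulation, normalised to positive and negative controls.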
VDR inh – blocks the human vitamin D receptor | P11473 | VDR-SRC2-3 peptide fluorescence polarization, 2 h | Potency, µM, for the others: max response, negative = inhibition, hits mostly inhibitors | actives 0.93% (n = 400,000) | AID 504847; further: potency means the concentration at half of the fitted maximal effect; on the % scale 0 is the no-effect control and ±100 the full control effect
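The screen uses fluorescence polarization to detect compounds that interfere with recruitment of the SRC2-3 coactivator peptide to VDR; plates are read after 2 h at room temperature.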
hERG WT inh – KCNH2 (human, wildtype) channel inhibition; Q12809; U2OS, BacMam KCNH2, thallium flux FluxOr; active compounds read low; activity change, % at 1.84 µM; actives 0.37% (n = 340,000);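 active means maximum activity change below -70%; inconclusive means maximum activity change between -70% and -50%; inactive means maximum activity change above -50%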; further: on the % scale 0 is the no-effect control and ±100 the full control effect
Target sequence (Q12809 whole entry, looked up): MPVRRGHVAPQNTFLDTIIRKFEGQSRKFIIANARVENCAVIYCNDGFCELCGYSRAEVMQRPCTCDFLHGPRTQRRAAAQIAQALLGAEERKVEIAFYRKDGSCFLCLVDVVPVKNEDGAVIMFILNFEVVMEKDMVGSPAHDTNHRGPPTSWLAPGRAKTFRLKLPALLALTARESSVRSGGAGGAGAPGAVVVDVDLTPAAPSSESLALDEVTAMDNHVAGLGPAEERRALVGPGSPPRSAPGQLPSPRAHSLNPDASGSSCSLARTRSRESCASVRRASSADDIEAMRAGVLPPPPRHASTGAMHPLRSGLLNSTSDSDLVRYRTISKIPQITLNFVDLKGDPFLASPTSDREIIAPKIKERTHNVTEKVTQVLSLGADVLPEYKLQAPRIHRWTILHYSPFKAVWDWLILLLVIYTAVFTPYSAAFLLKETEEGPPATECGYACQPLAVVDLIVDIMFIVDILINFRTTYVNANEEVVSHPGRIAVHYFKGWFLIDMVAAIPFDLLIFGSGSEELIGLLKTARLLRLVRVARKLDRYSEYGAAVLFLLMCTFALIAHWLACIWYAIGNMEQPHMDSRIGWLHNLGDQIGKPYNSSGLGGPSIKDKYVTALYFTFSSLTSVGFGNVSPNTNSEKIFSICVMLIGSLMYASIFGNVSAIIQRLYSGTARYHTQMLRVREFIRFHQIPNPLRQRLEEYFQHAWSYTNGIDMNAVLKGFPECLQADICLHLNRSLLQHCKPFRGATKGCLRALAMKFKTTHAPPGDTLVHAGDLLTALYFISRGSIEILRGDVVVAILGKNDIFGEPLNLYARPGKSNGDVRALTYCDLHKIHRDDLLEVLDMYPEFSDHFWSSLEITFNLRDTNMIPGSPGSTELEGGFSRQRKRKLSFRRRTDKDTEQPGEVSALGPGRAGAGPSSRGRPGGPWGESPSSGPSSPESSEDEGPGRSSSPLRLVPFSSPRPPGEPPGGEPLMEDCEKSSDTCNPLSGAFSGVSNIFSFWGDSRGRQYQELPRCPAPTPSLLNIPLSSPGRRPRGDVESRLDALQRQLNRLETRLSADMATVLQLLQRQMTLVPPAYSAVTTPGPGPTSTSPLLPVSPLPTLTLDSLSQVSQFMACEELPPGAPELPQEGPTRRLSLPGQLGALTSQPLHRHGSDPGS
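U2OS cells were transduced with wild-type KCNH2 virus (2.03 x 10^8 / mL) for 4 h at room temperature, then cultured overnight at 37 C. Thallium flux was read with FluxOr dye. Rate constants were normalized to DMSO controls.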
PLK1 PBD block – PLK1 (human) polo-box domain binding inhibition; actives 2.8% (n = 360,000); Plk1 PBD binding of FITC phosphopeptide, fluorescence polarization; Potency, µM, inactives show max response, negative = inhibition, most hits filed as inhibitors; further: potency means the concentration at half of the fitted maximal effect; series mostly up to about 57 µM; on the % scale 0 is the no-effect control and ±100 the full control effect; nearly all actives have a fitted effect of over 65% in size
Numbers without * were called inactive; ? = inconclusive; . = no result shown; [ ] = remark or other dose. An excerpt weighted towards active compounds, which were near 3.8% of everything screened. Unless noted, the call rests on the fitted dose curve; in most records, active means well fitted curve in the direction sought with a large enough effect; inconclusive means small, poorly fitted or top-dose-only effect, or another doubt; inactive means no such curve, though single readings can be large; an effect the other way counts as inactive or inconclusive.

SMILES | CBFb RUNX1 block | MBNL1 CUG block | KCNH2 3.1 inh | VDR inh | hERG WT inh | PLK1 PBD block
CCCS(=O)(=O)c1ncc(Cl)c(C(=O)Nc2ccc(S(=O)(=O)Nc3ncccn3)cc2)n1 | . | ? | -7 | 22µM* | 3 | ?
CCCN(CCC)C(=O)Cn1c(=O)n(-c2ccc(CC)cc2)c(=O)c2ccc(C(=O)NCCc3ccccc3)cc21 | . | . | . | 16% | . | .
COc1ccc(Nc2ncnc3c2cnn3Cc2ccccc2)cc1OC | -6% | 4% | 6 | -7% | 1 | -1%
Cc1ccc(SCc2c(C#N)c3ccccc3n2C)cc1 | ? | 7% | -8 | -13% | 4 | 5.3µM*
COc1ccccc1N1CCN(C(=O)/C=C/c2cccc([N+](=O)[O-])c2)CC1 | 1% | . | 3 | 1% | -7 | -13%
COc1ccc(-c2cnc3c(c2)CCC3(C#N)C#N)cc1 | -10% | -2% | 8 | 79µM* | 2 | -1%
COC(=O)/C=C\C(C#N)(C#N)N=Cc1ccc(OC)cc1 | . | . | 1 | 13µM* | -8 | 9.5µM*
CCNC(=O)Nc1nc2ccccc2s1 | 0% | -2% | 0 | 0% | -2 | 8%
O=C(Nc1ccc2nc(-c3ccco3)c(-c3ccco3)nc2c1)NC1CC1 | . | ? | 7 | 71µM* | -1 | ?
COc1cccc(C2C=C(c3ccc(C)c(C)c3)Nc3nnnn32)c1OC (stereo unspecified) | . | . | . | 12% | . | .
O=C1NC(=O)C2(N1)C(=O)c1cccc3cccc2c13 (stereo unspecified) | . | . | 0 | . | -6 | 11µM*
COc1ccc(C)cc1S(=O)(=O)N1CCC(C)CC1 | 9% | -4% | 11 | -6% | -27 | -9%
Cc1ccc(-c2csc3nc[nH]c(=O)c23)cc1 | -2% | -6% | 25 | 0% | 4 | -11%
O=C(NCNC(=O)c1ccccc1)c1ccccc1 | 1% | -6% | 17 | 6% | -12 | -14%
O=C(Nc1ccc(Cl)cc1)N1CCC(c2ccccc2)C1 (stereo unspecified) | 2% | 0% | 3 | 1% | 7 | -8%
CC(Sc1nnc(-c2ccccc2F)n1C)C(=O)Nc1ccc(N2CCOCC2)cc1 (stereo unspecified) | . | . | -5 | . | 11 | -5%
NC(=O)c1cccn1Cc1ccccc1Cl | 1% | -7% | 2 | -4% | -301* | 0%
CCOC(=O)N1CCC(NC(=O)c2ccc3c(c2)N(Cc2ccc(F)cc2)C(=O)c2ccccc2S3(=O)=O)CC1 | . | . | . | 8% | . | .
COc1cccc2cc(C(=O)CS(=O)(=O)c3ccc(Cl)cc3)c(=O)oc12 | . | 2% | -14 | -17% | -9 | 17µM*
O=C1C(Cl)=C(N2CCOCC2)C(=O)N1c1ccccc1Cl | 3% | -3% | -3 | 45µM* | -15 | -17%
CCN1CCN(C(c2cccc(OC)c2OC)c2nnnn2Cc2ccco2)CC1 (stereo unspecified) | 0% | -10% | 4 | -6% | 21 | 27µM*
COc1ccc(CCn2c3c(c(=O)[nH]c2=S)CN(Cc2ccccc2)CN3)cc1OC | . | . | . | 89µM* | . | .
O=C(N/N=C/c1ccc(-c2ccc(S(=O)(=O)Nc3ncccn3)cc2)o1)c1cc2ccccc2cc1O | . | 7% | -4 | 3% | 4 | 27µM*
CN(C)c1ccc(C(=O)C(=O)N2CCN(c3ccccc3)CC2)cc1 | . | . | . | . | . | -3%
O=C(CN1CCN(c2ccc(Cl)cc2)CC1)Nc1ccc(Cl)c(C(F)(F)F)c1 | . | . | . | 16% | . | .
SMILES | CBFb RUNX1 block | MBNL1 CUG block | KCNH2 3.1 inh | VDR inh | hERG WT inh | PLK1 PBD block
Cc1ccc(-n2nc3cc(C)c(N)cc3n2)cc1 | 9% | 20% | 1 | ? | -2 | -16%
CC1=C(C#N)c2nc(N)c(C#N)c(C)c2/C1=C\c1ccc(-c2ccccc2C(=O)O)o1 | ? | 28% | 4 | 8% | 3 | 27µM*
CCc1cccc(NC(=O)c2c(N3CCCC3=O)c3cc(C)ccc3n2C)c1 | . | . | . | 5% | . | .
Cc1[nH][nH]c(=O)c1C(c1ccc(Br)cc1)c1c(C)[nH][nH]c1=O | . | 4% | -23 | ? | 4 | ?
O=C(OCC(=O)N1CCCCCC1)c1ccc(Cl)c(S(=O)(=O)N2CCCC2)c1 | -16% | -2% | 1 | ? | 3 | 11µM*
OC(CNCCc1ccccc1)COc1ccc(OCC(O)CNCCc2ccccc2)cc1 (stereo unspecified) | -5% | . | -13 | 5% | -3 | -11%
C=CCN1C(=O)/C(=c2\sc3nc(=O)c(Cc4ccccc4)nn3c2=O)c2ccccc21 | -17% | -15% | -5 | ? | -6 | 13µM*
Cc1ccc(NS(=O)(=O)c2cc(C(=O)N3CCc4ccccc4C3)ccc2Cl)cc1 | 2% | -2% | 0 | 21% | -261* | 0%
c1coc(-c2nnc(-c3ccco3)nn2)c1 | . | ? | 10 | 89µM* | 9 | -11%
CC1(C)CC(=O)C(Sc2ccccc2)=C(O)C1 | 6% | 2% | 10 | -14% | 11 | 12µM*
CCOc1cc(C(=O)Nc2ccc3nc(Nc4cccc(Cl)c4)cc(C)c3c2)cc(OCC)c1OCC | . | . | . | 2% | . | .
Cc1nn(Cc2ccc([N+](=O)[O-])cc2)c(=O)n1-c1ccc(Cl)cc1 | 0% | 30% | -78* | -9% | 3 | 2%
Cc1cc(OCC(=O)N2CCc3ccccc3C2)c2c(-c3ccccc3)cc(=O)oc2c1 | -4% | 9% | -21 | -7% | -203* | -9%
Cc1[nH][nH]c(=O)c1C(c1ccc(-c2cccc(Cl)c2)o1)c1c(C)[nH][nH]c1=O | 9% | 10% | -13 | ? | -10 | 12µM*
COc1ccc(CNC(=O)c2ccc(-c3nc(CSc4ccccc4)c(C)o3)cc2)cc1OC | . | . | . | 10% | . | .
CCOC(=O)c1ccc(N=C2SC(C(=O)Nc3ccccc3)CC(=O)N2C)cc1 (stereo unspecified) | . | . | . | 6% | . | .
Cc1cc(C)c2c(c1)C(=O)/C(=C/c1ccc(C(=O)O)cc1)CC2 | . | -1% | 5 | -28% | 4 | -11%
CC(C)(CS)C(=O)N1CCC[C@H]1C(=O)O | ? | . | . | -14% | . | .
COc1ccc(/C=C/C(=O)Nc2ccncc2)cc1OC | 16% | -5% | -4 | -18% | -1 | -14%
Clc1ccc(Cl)c(OCCCCNCc2ccccc2)c1 | 7% | -1% | -93* | 5% | 1 | -4%
CC(=O)n1cc(Nc2ccc([N+](=O)[O-])cc2)c2ccccc21 | -3% | 17% | 39 | -4% | . | -14%
Cc1cccc(N2CCN(C(=O)CCS(=O)(=O)c3ccc4c(c3)NC(=O)CO4)CC2)c1C | . | 4% | -7 | ? | -3 | 12µM*
